Screening results as filed in PubChem BioAssay.
ATXN2 expr inh: inhibitors of ATXN2 expression. HEK-293 ATXN2-luciferase reporter, luminescence, 24 h. Potency, µM (top dose mostly 57 µM), hits mostly inhibitors. 0.72% of 360,000 active. AID 1745845; further: nearly all actives have a fitted effect of over 55% in size
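qHTS (up to 57 uM final) was run with 24 h compound exposure of reporter cells at 37 °C. Each well was multiplexed: SteadyGlo luminescence measured ATXN2-luciferase expression after a fluorogenic Gly-Phe-AFC viability readout (25 uM final).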
HT1080-NT tox: kills 2HG-producing HT-1080-NT fibrosarcoma cells; HT-1080-NT fibrosarcoma viability, CellTiter-Glo ATP luminescence, 48 h; Potency, µM (top dose mostly 46.1 µM), usual class: cytotoxic; 1.6% of 360,000 active; AID 686970;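 further: NT is the 2HG producing partner of a matched IDH1 knockdown line; nearly all actives have a fitted effect of over 55% in size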
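A 48-hour cytotoxicity screen used HT-1080-NT cells plated 2 hours before compound delivery. ATP-based CellTiter-Glo luminescence measured viability, normalized to DMSO and no-cell controls.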
HT1080 IDH1KD tx: kills HT-1080 cells with IDH1 knockdown; AID 686971; Potency, µM (titrated, usually from 46.1 µM), most hits filed as cytotoxic; HT-1080 IDH1 knockdown viability, ATP luminescence, 48 h; 2% of 360,000 active
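After a 2 h attachment period, IDH1KD HT-1080 cells took pin-transferred compound for 48 h at 37 °C; ATP-based luminescence after 10 min room-temperature reagent incubation reported viability.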
S2 tox: cell viability loss in ATXN counter-screen. AID 651635. Potency, µM (titrated, usually from 56.7 µM), hits mostly cytotoxic. S2 cells (HEK-293 line with an ATXN2-luciferase reporter) viability, CellTiter-Fluor protease fluorescence, 24 h. 0.49% of 400,000 active; further: nearly all actives have a fitted effect of over 40% in size
KB-3-1 cytotox: kills parental KB-3-1 adenocarcinoma cells. KB-3-1 viability, CellTiter-Glo ATP luminescence, 72 h. Potency, µM (highest dose often 46.1 µM), actives largely listed as cytotoxic. 1.4% of 400,000 active. AID 1347075; further: nearly all actives have a fitted effect of over 60% in size
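Cytotoxicity in the drug-sensitive parental line KB-3-1 was scored as loss of CellTiter-Glo luminescence following 72 h incubation with compound. Values come from curve fitting of normalized concentration-response data.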
KB-V1 cytotox: kills drug-selected multidrug resistant KB-V1 cells; KB-V1 MDR cells viability, CellTiter-Glo, 72 h; Potency, µM (highest dose often 46.1 µM), hits mostly cytotoxic; 3.4% of 400,000 active; further: nearly all actives have a fitted effect of over 60% in size
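In this primary screen, KB-V1 cells overexpressing P-gp are incubated with library compounds (lowest to highest concentration) for 72 h at 37 degrees C before a luminescent ATP viability read.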
Of the large screens only hits and unclear results are named; the others gave an inactive call. An excerpt weighted towards active compounds, which were near 6.2% of everything screened. The call rests on the fitted dose curve; in most records, active means well fitted curve in the direction sought with a large enough effect; inconclusive means small, poorly fitted or top-dose-only effect, or another doubt; inactive means no such curve, though single readings can be large; an effect the other way counts as inactive or inconclusive.

Cc1cccc(NCc2ccc(O)c3ncccc23)c1	HT1080-NT tox 18µM, HT1080 IDH1KD tx inconclusive, KB-3-1 cytotox 23µM
Cc1ccc(Cl)cc1N1CCN(C(=O)CCS(=O)(=O)c2ccc3c(c2)oc(=O)n3C)CC1	KB-V1 cytotox 7.3µM (no result: HT1080-NT tox, HT1080 IDH1KD tx)
O=C(CSc1nc(-c2ccccc2)c(-c2ccccc2)[nH]1)NCc1ccco1	HT1080-NT tox inconclusive, HT1080 IDH1KD tx inconclusive, KB-3-1 cytotox inconclusive, KB-V1 cytotox 10µM
Cc1cc(CC(=O)O)c(C)n1-c1ccc(Cl)cc1	none (no result: HT1080-NT tox, HT1080 IDH1KD tx, KB-3-1 cytotox, KB-V1 cytotox)
CSc1ccccc1C(=O)NCC1Cc2cc(F)cc(-c3cnccn3)c2O1 (stereo unspecified)	none (no result: ATXN2 expr inh, HT1080-NT tox, HT1080 IDH1KD tx, KB-3-1 cytotox, KB-V1 cytotox)
COc1cccc(C2C=C(c3ccc(OC)cc3OC)Nc3nnnn32)c1 (stereo unspecified)	ATXN2 expr inh inconclusive, KB-3-1 cytotox inconclusive, KB-V1 cytotox 23.1µM (no result: S2 tox)
COc1cc(CNCc2ccccn2)ccc1OCc1ccc(Cl)cc1Cl	HT1080-NT tox 23µM, HT1080 IDH1KD tx 21µM, KB-3-1 cytotox inconclusive, KB-V1 cytotox inconclusive
O=C(O)C1CCC1	none (no result: HT1080-NT tox, HT1080 IDH1KD tx, KB-3-1 cytotox, KB-V1 cytotox)
Cc1ccccc1-c1csc(C(O)(c2ccccc2)C(F)(F)F)n1 (stereo unspecified)	HT1080-NT tox inconclusive, HT1080 IDH1KD tx inconclusive
CC(=O)N(CCC(c1ccccc1)c1ccco1)Cc1cccs1 (stereo unspecified)	HT1080 IDH1KD tx inconclusive, KB-3-1 cytotox inconclusive, KB-V1 cytotox 21µM
NC(=O)c1ccccc1NC(=O)CN1CCCCCC1	none
CCN(CC)C(=O)CC(c1ccc(N(C)C)cc1)c1c(OC)cc(OC)c2ccc(=O)oc12 (stereo unspecified)	S2 tox inconclusive
COc1ccccc1CNC(=O)C(C)n1ccc2cc(S(=O)(=O)N3CCCC3)ccc21 (stereo unspecified)	KB-V1 cytotox inconclusive (no result: HT1080-NT tox, HT1080 IDH1KD tx)
CN(C)CCNC(=O)c1cccc2[nH]c(-c3ccncc3)nc12	ATXN2 expr inh inconclusive, HT1080 IDH1KD tx inconclusive, S2 tox inconclusive
O=S1(=O)CCOCCCN1Cc1ccccc1F	none
Cc1ccc(C)c(N2CCN(C(=O)CCS(=O)(=O)c3cc4c(cc3Cl)NC(=O)CO4)CC2)c1	ATXN2 expr inh inconclusive, S2 tox inconclusive, KB-3-1 cytotox inconclusive, KB-V1 cytotox 16µM (no result: HT1080-NT tox, HT1080 IDH1KD tx)
O=C(CSc1cccc[n+]1[O-])c1cc2ccccc2o1	HT1080-NT tox 7.31µM, HT1080 IDH1KD tx 16.4µM, KB-3-1 cytotox 18.4µM, KB-V1 cytotox 20.6µM
O=C(Cc1cnn(-c2ccccc2)c1)c1ccc(O)c(O)c1O	KB-3-1 cytotox inconclusive
O=C(c1ccccc1)C(CN1CCCCC1)c1ccccc1 (stereo unspecified)	ATXN2 expr inh 20µM, HT1080-NT tox 2.6µM, HT1080 IDH1KD tx 10µM, S2 tox 32µM, KB-3-1 cytotox 5.8µM, KB-V1 cytotox 15µM
O=C(NNc1ccccc1F)c1ccccc1	HT1080-NT tox inconclusive, HT1080 IDH1KD tx 9.2µM, KB-V1 cytotox inconclusive
O=C1CCc2cc(S(=O)(=O)Nc3ccc(F)c(Cl)c3)ccc2N1	none (no result: ATXN2 expr inh, HT1080-NT tox, HT1080 IDH1KD tx, S2 tox)
COC(=O)[C@@]1(Cc2ccc(OC)cc2)[C@@H]2C(=CC(=O)[C@H]2CC(=O)C(=O)N(C)C)CN1C(=O)c1ccccc1	ATXN2 expr inh inconclusive, HT1080-NT tox inconclusive, HT1080 IDH1KD tx inconclusive, S2 tox inconclusive, KB-3-1 cytotox 16µM, KB-V1 cytotox inconclusive
O=C(c1ccc(N2CCCCC2)c([N+](=O)[O-])c1)N1CCOCC1	KB-V1 cytotox inconclusive
COC(=O)c1ccc(COc2cccn3c(N(C)C(=O)CCC4CCCC4)c(C)nc23)cc1	ATXN2 expr inh inconclusive, HT1080-NT tox inconclusive, HT1080 IDH1KD tx inconclusive (no result: S2 tox)
Cc1ccc(-c2nc(N/N=C/c3ccccc3[N+](=O)[O-])c3ccccc3n2)cc1	ATXN2 expr inh inconclusive, HT1080-NT tox inconclusive, HT1080 IDH1KD tx 4.47µM, S2 tox inconclusive
COC(=O)c1cn(NC(=O)C2CCC(C)CC2)c(=O)c2ccccc12 (stereo unspecified)	none
COc1cc(CNC(C)c2ccccc2)cc(Br)c1OCc1ccccc1 (stereo unspecified)	ATXN2 expr inh inconclusive, HT1080-NT tox 16.4µM, HT1080 IDH1KD tx inconclusive, S2 tox inconclusive, KB-3-1 cytotox inconclusive, KB-V1 cytotox inconclusive
